This is a sample that favours compounds with a hit; in the whole collection about 21% have one here.
Pf growth 48h = inhibits P. falciparum growth in the first generation, 48 h. actives 5.9% (n = 310,000). Potency, µM (top dose mostly 28.7 µM), for inactives: at the top dose activity change, negative = inhibition, usual class: inhibitors. P. falciparum luciferase growth in erythrocytes, 48 h; note: potency is the fitted concentration of half-maximal effect; % is set by controls: 0 for no effect and ±100 for the full control effect
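First compound was added to culture medium, then infected red cells at 0.1% parasitemia and 2% hematocrit (final). After incubation at 37 C under 5% CO2, luciferase detection reagent was dispensed and light output recorded.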
NS1 inh = inhibitors of influenza NS1 protein function. Potency, µM (doses to about 46.1 µM), for inactives: top-dose activity, positive = more growth. actives 0.4% (n = 270,000). AID 2326; calls by dose curve; note: potency is the fitted concentration of half-maximal effect; actives are rising curves; nearly all actives have a fitted effect of over 50% in size
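In this qHTS, NS1 from influenza A is expressed in budding yeast, where it slows growth. Cells are switched from glucose to 2% galactose medium (pH 6.0, -URA), treated with compound, and growth recovery is read at OD600.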
Cycloheximide cs = counter-screen hit for Shiga toxin inhibitors, cycloheximide; cell reporter, cycloheximide protein synthesis inhibition counterscreen; max response, %; actives 12% (n = 300,000); AID 2314; in the data active = max response mostly above about 13%, no sharp cut-off; inactive = mostly below about 14%; note: read at 38.3 µM for the half of the compounds with a filed dose; 0% is about no effect
Shiga toxin inh = blocks Shiga toxin action in Vero cells | Vero cells, Shiga toxin protein synthesis inhibition reporter | inhibition, % at 38.7 µM | actives 9.2% (n = 290,000) | AID 2315; in the data active = inhibition mostly above about 28%, no sharp cut-off; inactive = mostly below about 43%; note: 0% is about no effect
Pf growth 96h = P. falciparum growth inhibition at 96 hours; actives 6.9% (n = 320,000); P. falciparum luciferase reporter growth, 96 h; Potency, µM (titrated, usually from 28.7 µM), inactives show at the highest dose activity change, negative = inhibition, hits mostly inhibitors; note: potency is the fitted concentration of half-maximal effect; % is set by controls: 0 for no effect and ±100 for the full control effect
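Plates of compound plus infected erythrocytes (2% hematocrit, 0.05% parasitemia final) incubate 96 hours, 37 C, 5% CO2. Detection reagent added; reduced luminescence from the parasites' luciferase reporter flags inhibition.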
* = called active by the depositor; ? = inconclusive; . = no result given; [ ] = remark or other dose. Unless noted, calls come from the whole dose curve; as a rule, active = well fitted inhibition curve with a large enough effect; inconclusive = small, poorly fitted or top-dose-only effect, or another doubt; inactive = no such curve, though single readings can be large or run the other way.

SMILES	Pf growth 48h	NS1 inh	Cycloheximide cs	Shiga toxin inh	Pf growth 96h
CCOCCCNC(=O)c1ccc(OC)c(OC2CCN(C(C)C)CC2)c1	13%	28%	4	6	15µM*
S=C(Nc1ccc(Cl)c(Cl)c1)NC1CCN(Cc2ccccc2)CC1	4.1µM*	-8%	-7	-7	?
CCC(CC)NC(=O)Cc1ccc(F)cc1	3%	1%	-3	-11	10%
Cc1cccc(C(=O)OCC(=O)N2CCCC2=O)c1O	-13%	.	.	.	?
COc1ccc(N2CCCC2)c(NC(=O)COc2ccccc2)c1	-18%	-7%	-3	-11	52%
Cc1ccc(OCC(=O)NNc2c3ccccc3nc3ccccc23)cc1	9.3µM*	-8%	-2	8	?
CNC(=O)C12CC3CC(CC(Cl)(C3)C1)C2	-4%	4%	-1	-6	17%
COc1ccccc1CNC(=O)c1cc(S(=O)(=O)N2CCOCC2)cn1C	-9%	-6%	-1	-6	?
O=C1CCc2cc(S(=O)(=O)NCCC(=O)NC3CCCCC3)ccc2N1	10%	-6%	-2	-2	60%
CCC(C)[C@H](NC(=O)[C@H](Cc1ccccc1)n1c(=O)[nH]c2ccccc2c1=O)C(=O)N1CCC[C@@H]1C(=O)O (some centres undefined)	2%	27%	-4	-9	?
CCCN1CCN(C2CCCCC2NS(=O)(=O)c2ccc(Cl)cc2)CC1 (centres undefined)	7%	-2%	-4	-14	-4%
O=C(/C=C/c1ccccc1)OCCCN=C1NS(=O)(=O)c2ccccc21	-4%	-9%	-3	-2	5.2µM*
COc1ccc(C2(c3ccc(OC)cc3)NC(=O)N(CC(=O)NC3CCCC3)C2=O)cc1	6%	.	.	.	14%
CCn1ccnc1CNC(=O)c1ccc2oc(CCCc3ccccc3)nc2c1	?	-11%	19*	32*	15%
NNc1nc2sc3c(c2c(=O)n1-c1ccccc1)CCCC3	-21%	?	23*	75	-16%
COc1ccc(C)cc1NC(=O)CCC(=O)Nc1nnc(C2CCCCC2)s1	24%	-6%	1	-11	-1%
Cc1ccc(-c2nnc(Nc3ccc(CC(N)=O)cc3)c3ccccc23)cc1S(=O)(=O)NCC1CCCO1 (centres undefined)	0.83µM*	-1%	-1	9	?
CCOc1ccccc1-c1nnc2n1N=C(c1cc(OC)cc(OC)c1)CS2	.	.	12	-6	.
COc1ccc(-c2nnc3n2N=C(c2ccc(OC)c(OC)c2)CS3)cc1	.	.	3	-4	.
COc1ccc(N=C2CCS(=O)(=O)c3sccc32)cc1	39%	2%	41*	72	30%
O=C(Nc1ccc2c(c1)OCO2)c1ccncc1	36%	-1%	15	18	?
CC(=O)Nc1ccc(S(=O)(=O)Nc2nc3ccccc3s2)cc1	10%	1%	5	-24	.
O/N=C/c1cn(-c2ccccc2)nc1-c1ccccc1	1%	-32%	14*	12	16%
Cc1ccc(NC(=O)N2CCC(c3nc4c(nnn4Cc4cccc(Cl)c4)c(=O)[nH]3)CC2)cc1	13µM*	18%	1	1	0.029µM*
CC(=O)c1ccc(Sc2ccc(C(C)=O)cc2)cc1	47%	9%	37*	40*	?
SMILES	Pf growth 48h	NS1 inh	Cycloheximide cs	Shiga toxin inh	Pf growth 96h
COc1ccc(CNC(=O)c2cc(C3CC3)nc3c2cnn3C(C)C)cc1OC	-11%	.	.	.	?
Cc1ccc(NC(=O)CN(C)C(=O)CNC(=O)c2ccc3c(c2)OCO3)cc1	1%	.	.	.	52%
c1ccc(Sc2ncnc3c2oc2ccccc23)cc1	105%	-6%	33*	81*	30%
CC(C)(C)c1ccc(-n2ncc3c2CCCC3NC(=O)CN2CCCC2=O)cc1 (centres undefined)	18%	-8%	2	-8	13µM*
CCOc1cccc(=O)c2c(C)n(Cc3ccccc3)c(C)c12	?	15%	-1	11	27%
CC1(O)CCC(C(C)(C)O)CC1 (centres undefined)	0%	.	-2	-3	9%
COc1cc(OC)c(NC2=CC(=O)C(=O)c3ccccc32)cc1Cl	0.33µM*	-3%	10	4	53%
CC[C@H](C)[C@H](NC(=O)[C@H](CC(C)C)NC(=O)[C@H](CC(N)=O)NC(=O)[C@@H](NC(=O)[C@@H](N)Cc1ccc(O)cc1)[C@@H](C)CC)C(=O)N[C@@H](Cc1ccc(O)cc1)C(=O)N[C@@H](CCCN=C(N)N)C(=O)N[C@@H](CC(C)C)C(=O)N[C@@H](CCCN=C(N)N)C(=O)N[C@@H](Cc1ccc(O)cc1)C(N)=O	.	.	-2	-3	.
COc1ccc(C(=O)N2CCN(Cc3ccc4c(c3)OCO4)CC2)cc1[N+](=O)[O-]	14%	1%	15	-13	1%
COc1ccc(-c2cnnc(N/N=C/c3ccc(O)c(OC)c3)n2)cc1	-11%	-9%	20*	-1	5.2µM*
